Here are results for 25 compounds from PubChem BioAssay AID588335 (The Scripps Research Institute Molecular Screening Center, 2011).

Molecules are shown by their SMILES. About 4,500 (1.2%) of roughly 360,000 compounds were called active. Rule as the data show it: active = inhibition above about 30%; inactive = the rest. This excerpt belongs to a sample that is enriched for actives.

In general, inhibition refers to the drop in the measured response relative to a control, in per cent.

The assay in a line: inhibition of GDH and TPI enzymes – biochemical, absorbance, full deck, artefact control for M. tuberculosis FBA inhibitor project, primary screen (AID 588335).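 Also: 0% = DMSO wells and 100% = wells lacking the enzyme.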 To be noted: GDH-TPI coupled enzyme counterscreen, NADH absorbance; at 4.8 µM; active compounds read high. For orientation: A counterscreen serves to expose hits that act by an unwanted route or on another target.
Turning to `C/C(=C\C(=O)c1cccnc1)Nc1ccc(C)c(C)c1`, the inhibition is 31.1% (active).

With `CCc1nnc(NC(=O)c2cc(S(=O)(=O)N3CCN(CC)CC3)ccc2Cl)s1`, the inhibition is 7.27% (inactive).

`COc1ccc(/C=C/C(=O)Nc2ccc3c(c2)OCCO3)cc1OC`: the inhibition was 33.3% (active).

As for `COc1ccc(CN2CCCC(C(=O)N3CCCCC3)C2)cc1` (stereo not given), the inhibition was 4.14% (inactive).

Turning to `C/C(=N\NC(=O)C(N)=O)c1ccc2c(c1)OCCO2`, the inhibition was 0.63% (inactive).

Consider `CC(C)NC(=O)NCCCCCCS(C)=O` (stereo not given), for which the inhibition was 16.7% (inactive).

For `COCCOC(=O)c1sc(=S)n(CCOC)c1N`, the inhibition was 11.4% (inactive).

In the case of `Cc1ccc(S(=O)(=O)N2CCOCC2)cc1C(=O)OC1CCCCC1=O` (stereo not given), the inhibition was -12.1% (inactive).

Consider `COc1ccc(/C=C(/NC(=O)c2ccccc2)C(=O)Nc2cccc(C(=O)O)c2)cc1`, for which the inhibition was 29.7% (inactive).

Consider `Cc1cccc(C)c1NC(=S)N(Cc1cccnc1)Cc1ccccc1Cl`, for which the inhibition was 0.63% (inactive).

For `O=c1c2ccccc2[nH]c(=S)n1-c1cccc(Cl)c1`, the inhibition was 9.09% (inactive).

Turning to `COc1ccc(CC(=O)c2ccc(O)cc2O)cc1OC`, the inhibition is 26.1% (inactive).

Take `NC(=O)C1CCN(C(=O)c2cc(S(=O)(=O)N3CCN(c4ccccc4)CC3)ccc2Cl)CC1`: the inhibition is 0% (inactive).

As to `C=CCN(c1ccc(C(=O)Nc2cc(C)cc(C)c2)cc1)S(C)(=O)=O`, the inhibition is 4.51% (inactive).

As for `O=C1NC(c2ccccc2)CCC1(Cl)Cl` (stereo not given), the inhibition is 3.97% (inactive).

As for `Cc1ccc(C(=O)N/C(=C/C=C/c2ccccc2)C(=O)NCc2ccco2)cc1`, the inhibition is 48.9% (active).

`Cn1c(SCC(=O)c2ccccc2)ncc(C(=O)Nc2ccc(F)cc2)c1=O`: the inhibition was 2.1% (inactive).

Regarding `O=C(CCc1ccc(S(=O)(=O)N2CCOCC2)cc1)OCC(=O)c1ccc(Br)cc1`, the inhibition was -6.33% (inactive).

Take `O=C(CN1C(=O)S/C(=C\c2ccccc2F)C1=O)NCCCn1ccnc1`: the inhibition was 33.6% (active).

With `O=C(COC(=O)CCC(=O)c1cccs1)NCc1ccco1`, the inhibition was 5.96% (inactive).

For `COc1ccc(/C=N\NC(=O)c2sc(N)nc2C)cc1OC`, the inhibition is 40.4% (active).

As to `COC(=O)c1sc(NC(=O)COC(=O)C2CCC2)c(C(=O)OC)c1C`, the inhibition was -0.7% (inactive).

On to `COc1ccc(C2=NS(=O)(=O)N(C)C(C(=O)N(C)Cc3ccccc3)=C2)cc1`, for which the inhibition was 34% (active).

On to `CCCCc1cc(=O)oc2cc(C)cc(OCc3nn[nH]n3)c12`, for which the inhibition is 22% (inactive).

For `O=C(O)CC(c1ccccc1F)N1Cc2ccccc2C1=O` (stereo not given), the inhibition is -3.95% (inactive).
